Results on 53 compounds are retold here after ChEMBL document CHEMBL3988442, “University of Dundee, Small-Polar-MMV Screening Library” (2021).

Screen size: about 69,000 compounds; about 30 (0.04%) showed an effect of 50% or more. Only a selection was taken, and strong results are over-represented in it overall.

The test deals with T1, Histidine--tRNA ligase (Trypanosoma cruzi (strain CL Brener)) (UniProt Q4DA54).
T1 sequence (whole entry): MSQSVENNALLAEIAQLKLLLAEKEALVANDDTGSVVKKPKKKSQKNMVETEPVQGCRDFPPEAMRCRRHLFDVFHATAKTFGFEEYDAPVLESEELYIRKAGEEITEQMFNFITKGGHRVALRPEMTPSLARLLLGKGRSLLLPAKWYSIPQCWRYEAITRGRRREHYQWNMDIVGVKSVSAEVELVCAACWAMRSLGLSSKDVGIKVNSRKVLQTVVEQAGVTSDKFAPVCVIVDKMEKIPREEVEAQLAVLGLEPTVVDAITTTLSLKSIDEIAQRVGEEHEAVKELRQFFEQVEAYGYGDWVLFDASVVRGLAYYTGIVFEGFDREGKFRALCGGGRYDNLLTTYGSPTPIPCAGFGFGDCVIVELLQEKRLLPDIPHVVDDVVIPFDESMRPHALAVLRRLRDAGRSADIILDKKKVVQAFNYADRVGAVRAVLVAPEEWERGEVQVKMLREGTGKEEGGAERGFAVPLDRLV
Nature of the test: Trypanosoma cruzi histidyl tRNA synthetase (Tc-HisRS). Format: functional. Details: scale not given: direction of the effect not stated beside the values. The conditions noted are these: 30 µM.
Consider `Cc1cc(C)nc(N2C[C@H]3OC(=O)N(CCc4cccc(Cl)c4)[C@H]3C2)n1`, for which the Percent Effect is 7.82%.
For `c1ccc(CNc2ncc(CN3CCCN4CCC[C@H]4C3)cn2)cc1`, the Percent Effect worked out at 48.1%.
For `O=C(C1CCCC1)N1C[C@@H](c2ccsc2)[C@@H]2CN(C3CCCC3)CC[C@@H]21` the value was 41.7%; for `O=C(NCc1ccco1)[C@H]1CC[C@@H]2[C@@H](CCN2C2CCC2)O1`, 8.54%.
The figure for `O=C(CO[C@@H]1CC[C@H]2[C@H]1OCCN2Cc1ccccn1)N1CCCC1` is 7.53%.
Take `Cc1cc(=O)n(C)cc1NC(=O)Cc1ccc(C(F)(F)F)cc1`: the Percent Effect was 14.2%.
The figure for `Cn1cc(CN2CC[C@H]3OCC[C@@H](C(=O)Nc4cnccn4)[C@@H]3C2)cn1` is -1.22%; for `COc1ccc(CN2CCN(C(=O)N(C)C)[C@@H]3CS(=O)(=O)C[C@@H]32)cc1F` it is 3.06%.
For `O=C(c1cnccn1)N1C[C@@H]2CCN(c3cccnc3)C[C@@H]2C1` the value was 2.96%.
For `CCN1CCN(S(=O)(=O)N2CCc3ccccc3C2)[C@H]2CS(=O)(=O)C[C@H]21` the value was 1.32%.
For the compound `O=C1C[C@H]2[C@@H](CCN2C(=O)Cc2cccs2)N1CC1CC1`, the Percent Effect was determined as 5.83%.
For `O=C(NC1CC1)[C@@]12CCO[C@@H]1CCN(Cc1ccc3c(c1)OCO3)C2` the value was 1.11%.
The figure for `NCC1Cc2cc(-c3nccc(N4CCC(O)CC4)n3)cc(F)c2O1` (stereo not drawn) is 33.7%; for `COc1ccccc1C1CC(=O)Nc2nc(N3CCCCC3)sc21` (stereo not drawn) it is 74.5%.
With `O=C1CC[C@@H]2[C@@H](CCN2C(=O)C2CCOCC2)N1CC1CC1`, the Percent Effect amounted to 0%.
The figure for `CC(C)COC[C@@H]1CC[C@H]2[C@H](CCN2C(=O)c2ccncc2F)O1` is -2.8%.
The figure for `O=C1[C@@H]2CCN(Cc3ccc(F)cc3)C[C@@H]2OCCN1c1cccnc1` is 8.02%; for `CC(C)CN1CCS(=O)(=O)[C@@H]2CCN(S(=O)(=O)C3CC3)CC[C@@H]21` it is 1.07%; for `O=C(NC1CC1)c1ccc2ccc(N3CCN(CC4CC4)CC3)n2c1` it is 45.1%.
The figure for `CNC(=O)[C@H]1C[C@@H]2CN(S(=O)(=O)c3cccc(C)c3)C[C@@H]2N1C` is 5.88%; for `CNC1CCN(C2CCN(c3ccc(-c4ccco4)cc3)CC2)CC1` it is 35.3%.
With `CN(C)C(=O)N1CCN(c2ccc3ccc(C(=O)NC4CC4)cn23)CC1`, the Percent Effect was 36.9%.
For `CN1CCN2CCN(Cc3cnc(NCc4ccccc4)nc3)CC2C1` (stereo not drawn) the value was 9.88%.
Turning to `CN(C)C(=O)COC[C@H]1CC[C@@H]2[C@@H](CCN2Cc2ccco2)O1`, the Percent Effect was 7.04%.
For `Cn1cc(NC(=O)N2CCCC2c2cccnc2)ccc1=O` (stereo not drawn) the value was 38.6%.
For `CNc1nc2c(s1)C(c1ccccc1F)CC(=O)N2` (stereo not drawn) the value was 14.9%; for `O=C1C[C@H]2[C@@H](CCN2C(=O)Cc2cccs2)N1Cc1cccnc1`, 0.752%; for `CC(C)c1nc(CNC2CCCN(c3cccnn3)C2)no1` (stereo not drawn), 50.6%.
On to `Cc1cnc(N2CC[C@@H]3OC(COCC(=O)N(C)C)CC[C@@H]32)nc1` (stereo partly drawn), for which the Percent Effect stood at -0.614%.
As for `CC(C)Cn1cncc1CNC(=O)c1cccc(CC2CCNCC2)c1`, the Percent Effect was 1.62%.
Take `Cc1ccnc(OC[C@@]23CCO[C@@H]2CCN(c2ncccn2)C3)n1`: the Percent Effect is 9.2%.
For `CSc1ncccc1C(=O)N1C[C@H]2CC[C@@H]1CN(c1ncccn1)C2` the value was 1.67%; for `COc1ccc(C)cc1CN1CCC(c2cc3ncccc3cn2)CC1`, 66.2%.
For `CCS(=O)(=O)N1Cc2c(Cn3ccnc3)nn(C)c2C1` the value was 2.67%; for `CNc1cc(-c2ccccc2CN)c2cc[nH]c2n1`, 40.2%.
The figure for `Cn1nc(Cn2ccnc2)c2c1CN(c1ncccn1)C2` is 2.15%; for `Cc1ccc(N2CCC3(CC2)COCCN(c2nccs2)C3)nn1` it is 62.3%; for `Cc1ccc(C(=O)N2CCO[C@H]3[C@@H](OCc4ccccn4)CC[C@@H]32)o1` it is 5.43%.
In the case of `CC(C)N1CCN(c2ccc3ccc(C(=O)NC4CCCC4)cn23)CC1`, the Percent Effect came to 60.2%.
Take `CCc1nccn1CC(=O)N1C[C@H]2CC[C@@H]1CN(c1ncccn1)C2`: the Percent Effect amounted to 5.46%.
In the case of `Cn1nc(Cn2ccnc2)c2c1CN(c1nccs1)C2`, the Percent Effect turned out to be 66.7%.
The figure for `NC1CCN(C2CCN(c3ccc(-c4ccco4)cc3)CC2)CC1` is 43.5%; for `CNc1nc2c(s1)C(c1c(Cl)cccc1Cl)CC(=O)N2` (stereo not drawn) it is 31.5%; for `Cc1cc(=O)n(C)cc1NC(=O)Cc1cc(F)ccc1F` it is 57.9%.
For `COc1ccc(OC)c(C2CC(=O)Nc3nc(N4CCOCC4)sc32)c1` (stereo not drawn) the value was 75.8%; for `CC(C)CS(=O)(=O)N1C[C@H]2C[C@H](C(=O)N3CCN(C)CC3)[C@@H](C1)O2`, 7.78%.
For `CC/N=c1/c(NC(=O)C2CC2)c(O)oc2ccccc12` the value was 3.51%; for `O=C(c1ccco1)N1CCO[C@@H]2CN(Cc3nccs3)CC[C@@H]2C1`, 2.21%.
On to `CN(Cc1cccs1)C1CCC[C@@H]2CN(C(=O)c3cccn3C)C[C@H]12` (stereo partly drawn), for which the Percent Effect amounted to 5.06%.
Consider `O=C(CC1CC1)N[C@@H]1CN(C(=O)c2cccs2)C[C@@H]2CCCO[C@@H]21`, for which the Percent Effect turned out to be 0%.
The figure for `O=C(C1CCOCC1)N1C[C@H]2CCC[C@@]2(COc2cccnc2)C1` is 12.8%; for `CC(C)=CCN1C(=O)[C@H]2CC[C@@H]1CN(c1ncccc1C(N)=O)C2` it is -2.41%.
For `CCOc1ccc(CCC(=O)N2CC[C@H]3C(=O)NCCO[C@H]3C2)cc1` the value was 3.45%.
